In PubChem BioAssay:
Several values for one entry are separate records, joined by “and”; a condition that tells them apart may be missing. Equal entries are not always repeated.

Biological target: Streptavidin (Streptomyces avidinii) (UniProt P22629)
Assay: streptavidin binders on small-molecule microarray, primary screen, artefact control for SMM compound annotation, biophysical, 635/667 nm fluorescence (AID 1147);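 also: signal reflects streptavidin binding to arrayed compounds as a control protein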
Conditions: streptavidin binding, higher = more signal

Streptavidin (Streptomyces avidinii), sequence (P22629 whole entry, looked up): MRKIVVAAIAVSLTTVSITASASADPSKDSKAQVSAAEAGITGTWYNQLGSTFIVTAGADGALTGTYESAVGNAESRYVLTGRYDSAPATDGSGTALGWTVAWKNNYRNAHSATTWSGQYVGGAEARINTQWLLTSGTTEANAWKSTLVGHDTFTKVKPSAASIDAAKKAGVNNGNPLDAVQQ

SMILES | composite z-score
CC(CO)N1C(=O)[C@@H]2C3C(=O)OCCC=C[C@H]3OC23C=CCN(c2ccc(Cl)cc2)C(=O)[C@@H]13 (some centres undefined) | -0.9 and 0.152
CCOC(=O)NN=C1C[C@@H](O)[C@@H](O)[C@@H]2[C@@H]3C(=O)N(Cc4ccc5c(c4)OCO5)C(=O)[C@@H]3CC[C@@H]12 | 0.79
C=CCN(C(=O)C(c1cccs1)N(C(=O)/C=C\C(=O)O)c1ccc(CCO)cc1)C(C)(C)C (centres undefined) | -0.298 and -0.966
C=CCN(C(=O)C(c1cccs1)N(C(=O)/C=C\C(=O)O)c1c(Cl)cccc1CO)C(C)(C)C (centres undefined) | -1.61 and -1.09
C=CCN(CCCCC)C(=O)C1N(c2c(Cl)cccc2CO)C(=O)C2C(C(=O)O)C3C=CC21O3 (centres undefined) | -1.41
C=CCN(CCCC)C(=O)C(c1cccs1)N(CCOCCO)C(=O)/C=C\C(=O)O (centres undefined) | -0.915 and -0.578
CCCCCN1CC=CC23O[C@@H]4C=CCCOC(=O)C4[C@H]2C(=O)N(C(C)CO)[C@@H]3C1=O (some centres undefined) | -0.819 and -0.0005
COC(=O)[C@H](C)NC(=O)CCC1CC(OC(=O)NCCc2ccc(F)cc2)CC2(CCCC(COC(=O)NCCCN3CCCC3=O)O2)O1 (some centres undefined) | 0.953
COC(=O)C1=C(C)N(Cc2ccccc2)C2=C(C(C)=O)C[C@@](O)(C(=O)OC)C(=O)N2[C@@H]1c1ccccc1 | -0.192 and -0.271
C=CCN(CCCCC)C(=O)C(c1cccs1)N(C(=O)/C=C\C(=O)O)c1c(Cl)cccc1CO (centres undefined) | -1.34 and -1.63
CC(C)CON=C1C[C@@H](O)[C@@H](O)[C@@H]2[C@@H]3C(=O)N(c4cccc(Oc5ccccc5)c4)C(=O)[C@@H]3CC[C@H]12 | 0.804
C=CCN(C(=O)C(c1cccs1)N(C(=O)/C=C\C(=O)O)C(C)(C)CO)c1ccc(OC)cc1 (centres undefined) | -1.19 and -0.56
CCCNC(=O)OC[C@H]1O[C@H](CCON=C(C)CCN2CCc3nc(-c4ccccc4)c(-c4ccccc4)cc3C2)C=C[C@@H]1Oc1ccc(OC)cc1 | 0.114
C=CC[C@@H](O)c1ccc(O)c(F)c1 | -1.6 and -1.65
C=CCN(Cc1ccccc1)C(=O)C(c1cccs1)N(C(=O)/C=C\C(=O)O)c1c(Cl)cccc1CO (centres undefined) | -1.7 and -1.08
CC(C)[Si]1(C(C)C)OCc2cc(CCCc3cc4c(c(CCc5ccccc5)n3)[Si](C(C)C)(C(C)C)OC4)nc(CCc3ccccc3)c21 | -0.59 and 0.473
COC(=O)[C@@]1(Cc2ccc(F)cc2)[C@H]2c3cc(C(=O)N4CCCC4)n(Cc4c(CO)[nH]cc(C)c4=O)c3C[C@H]2CN1C(=O)c1ccccc1 | 0.418 and -0.248
C=CCN(C(=O)C1N(c2ccc(CCO)cc2)C(=O)C2C(C(=O)O)C3C=CC21O3)c1ccc(OC)cc1 (centres undefined) | -0.683 and -1.98
C=CCN(C(=O)C1N(CCOCCO)C(=O)C2C(C(=O)O)C3C=CC21O3)C(C)(C)C (centres undefined) | -0.875 and -0.873
CCOC(=O)c1ccc(NC(=O)O[C@H]2[C@H](OC(=O)Nc3ccccc3)[C@H](OC(=O)Nc3ccccc3)[C@@H](OC)O[C@@H]2CO)cc1 | 1.06 and 0.79

SMILES | composite z-score
CC(C)=NOCc1ccc(-c2cn([C@@H]3COC[C@H]3O)nn2)cc1 | 0.562
C[C@@H]1CC[C@H]2C(=O)O[C@H](CN=[N+]=[N-])CN2[C@H]1c1ccc(Br)cc1 | -0.167 and 0.0058
C=CCN1C(=O)[C@]2(O[C@H](CCn3cc(CCO)nn3)[C@@H]([Si](C)(C)c3ccc(OC)cc3)[C@@H]2C)c2cc(N3C(=O)c4cccc5cccc3c45)ccc21 | 0.377 and 0.732
CC(CO)N1C(=O)[C@@H]2C3C(=O)OCCC=C[C@H]3OC23C=CCN(Cc2ccccc2)C(=O)[C@@H]13 (some centres undefined) | -0.422 and -0.768
C=CCN(C(=O)C1N(c2c(Cl)cccc2CO)C(=O)C2C(C(=O)O)C3C=CC21O3)C(C)(C)C (centres undefined) | 0.163 and -1.11
O=C1C[C@]2(c3ccc([N+](=O)[O-])cc3)C(=O)N(Cc3ccccc3)c3cc(CO)ccc3[C@H]2N1C1CCCCC1 | -0.286 and -0.157
C[C@@H](ON=C1[C@H]2CCn3c(=O)n(-c4ccccc4)c(=O)n3[C@H]2[C@H](O)[C@@H]2O[C@H]12)c1cn([C@H](CO)Cc2ccccc2)nn1 | 0.0375
C=CCN(CCCC)C(=O)C1N(C(C)(C)CO)C(=O)C2C(C(=O)O)C3C=CC21O3 (centres undefined) | -1.54 and -1.29
COC(=O)[C@@]1(Cc2ccccc2)[C@H]2c3cc(C(=O)N(C)C)n(C[C@H](O)CO)c3C[C@H]2CN1C(=O)c1ccccc1 | -0.0247 and 0.888
C[C@@H]1CN2[C@@H](CC[C@@H](C)[C@@H]2c2ccc(Br)cc2)C(=O)O1 | -0.404 and -0.145
COC(=O)C1=C(C)N(Cc2ccccc2)[C@]23O[C@](C(=O)OC)(C(=O)N2[C@@H]1c1ccccc1)[C@@H](C(=O)OC)[C@H]3C(=O)OC | -0.895 and -0.188
C=CCN(Cc1ccccc1)C(=O)C1N(c2ccc(CCO)cc2)C(=O)C2C(C(=O)O)C3C=CC21O3 (centres undefined) | -1.49 and -1.35
CCOC(=O)C[C@H]1[C@H](OC(=O)c2ccccc2-c2ccccc2)[C@@H](NC(=O)Cc2ccc(OC)cc2)c2cc(OCCCO)ccc2N1C(=O)c1ccc2ccccc2n1 | 0.241 and 0.27
CC(C)CCN1CCc2nc(-c3ccccc3)c3c(c2C1)CO[C@@H](C)C3 | 0.375
CCOC(=O)[C@@H]1CC=C2CC1C(=O)N1CCC[C@@H]1[C@H]2O[Si](C)(C)C(C)(C)C (some centres undefined) | -0.759 and -2.05
COC(=O)[C@@]1(Cc2ccc(OC)cc2)[C@H]2c3cc(C(=O)N(C)C)n(Cc4ccc(O)c(OC)c4)c3C[C@H]2CN1C(=O)c1ccccc1 | 1.09 and 0.758
CO[C@H]1COC(=O)CC=C[C@H](C)[C@H](OC)COC(=O)[C@@H](C)COC(=O)CC=C[C@@H]1C | -0.313 and 0.0956
CCOC(=O)C[C@H]1[C@H](OC(=O)c2ccccc2-c2ccccc2)[C@@H](NC(=O)c2ccccc2)c2cc(OCCCO)ccc2N1C(=O)c1ccc2ccccc2n1 | -0.0119 and 1.12
C=CCN(CCCC)C(=O)C1N(c2c(Cl)cccc2CO)C(=O)C2C(C(=O)O)C3C=CC21O3 (centres undefined) | -1.03 and -2
